# Results reported in PubChem BioAssay (Tox21).
# Several values for one entry are separate records, joined by “and”; a condition that tells them apart may be missing. Identical values can stand only once. Results filed as inconclusive are left out. Where a call stands in place of a potency, no number is given. More than one record can exist for a structure, and the calls need not agree. Activity calls are given as the source filed them. Calls come from the whole dose curve; as a rule, active = well fitted cell-killing curve with a large enough effect in the repeat runs; inconclusive = weak or mixed curves, or effect the other way; inactive = no such curve, though single readings can be large or run the other way.
# Assay: Caspase-3/7 induction in CHO-K1 cells by small molecules, qHTS cell viability counter screen (AID 1346979); note: nearly all actives have a fitted effect of over 35% in size
# Settings: CellTiter-Fluor fluorescence, 17 h; series mostly up to 92.4 µM
# From the text: National Center for Advancing Translational Sciences [NCATS]
# NIH Chemical Genomics Center [NCGC]
# U.S. Environmental Protection Agency [EPA]
# National Institutes of Environmental Health Sciences [NIEHS]
# National Toxicology Program [NTP]
# U.S. Food and Drug Administration [FDA]
# Apoptosis is a process of programmed cell death and plays a central role in the development of multicellular organisms. It is a highly regulated process and induces cell death by activating caspases, which are the members of cysteine aspartic acid-specific protease (caspase) family. Caspases involved in apoptosis are classified by their mechanism of action as initiator caspases (caspase-2, -8, -9 and -10) and executioner caspases (caspase-3, -6, and -7). Inhibition of apoptosis results in number of cancers, autoimmune diseases, inflammatory diseases and viral infection. To identify small molecule compounds that induce apoptosis, a homogeneous, luminescent Caspase-Glo 3/7 assay was used. Wild type CHO-K1 cells were used to screen Tox21 libraries for identifying caspase-3/7 activity inducers. Also cytotoxicity of the compounds was tested in parallel by measuring the cell viability using CellTiter-Fluor assay system in the same wells.
# Tox21 Assay Protocol Summary:
# CHO-K1 cells were dispensed at 1,500 per well in 5uL of culture medium into white solid bottom 1536-well plates (Corning Life Sciences, Corning, NY) using a Multidrop Combi (Thermo Scientific, Waltham, MA) dispenser. The assay plates were incubated at 37 C and 5% CO2 for 5hr, and then 23nL of compounds dissolved in DMSO and positive control were transferred using a Pintool station (Wako, San Diego, CA). The assay plates were incubated at 37C and 5% CO2 for 17hr. For cytotoxicity read, after 16hr incubation at 37C, 1uL CellTiter-Fluor reagent (Promega Corporation, Madison, WI) was added to each well of the assay plates using Flying Reagent Dispenser (FRD, Aurora Discovery, San Diego, CA). After 1hr incubation at 37C and 5% CO2, the fluorescence signal was quantified using a ViewLux plate reader (PerkinElmer, Shelton, CT).
# Potency is the fitted concentration of half-maximal effect.
row,SMILES,Potency
1,CCOC(=S)S,61.1 µM (active) and 23.1 µM (active)
2,Nn1cnnc1,inactive
3,Nc1ccc(-c2ccc(N)c(N)c2)cc1N,68.4 µM (active) and 61.1 µM (active)
4,O=S(=O)(Oc1ccc(Cl)cc1)c1ccc(Cl)cc1,inactive
5,O=Cc1ccco1,inactive
6,NC(=S)Nc1ccccc1,inactive
7,CC(C)(C)c1ccccc1O,inactive
8,CCc1cccc(CC)c1N(COC)C(=O)CCl,16.7 µM (active)
9,CCCCCCCCCCCOC(=O)c1ccccc1C(=O)OCCCCCCCCCCC,inactive
10,C1=Cc2cccc3cccc1c23,inactive
11,c1nc[nH]n1,inactive
12,Cc1cc(C)cc(C)c1,inactive
13,O=C(O)C(F)(F)C(F)(F)C(F)(F)C(F)(F)C(F)(F)C(F)(F)C(F)(F)F,inactive
14,CCN(CC)N=O,inactive
15,Cc1ccc(OP(=O)(Oc2ccc(C)cc2)Oc2ccc(C)cc2)cc1,27.3 µM (active) and inactive
16,C#CCOS(=O)OC1CCCCC1Oc1ccc(C(C)(C)C)cc1 (stereo not given),1.94 µM (active) and 1.93 µM (active)
17,COP(=O)(OC)OC,30.9 µM (active) and inactive
18,CC(C)Oc1cc(-n2nc(C(C)(C)C)oc2=O)c(Cl)cc1Cl,61.1 µM (active)
19,CCCCC(CC)COC(=O)Cl (stereo not given),inactive
20,Nc1cccnc1,inactive

row,SMILES,Potency
1,CC(C)N(C(=O)SCC(Cl)=C(Cl)Cl)C(C)C,inactive
2,CCOc1cc(C=O)ccc1O,inactive
3,O=C(NC(=O)c1c(F)cccc1F)Nc1ccc(Cl)cc1,inactive
4,CCN(N=O)C(N)=O,inactive
5,Cc1c(COC(=O)[C@@H]2[C@H](/C=C(\Cl)C(F)(F)F)C2(C)C)cccc1-c1ccccc1,43.1 µM (active)
6,O=[N+]([O-])c1cccc2ccccc12,inactive
7,C=CCc1ccc(OC)cc1,inactive
8,ClC1C(Cl)C(Cl)C(Cl)C(Cl)C1Cl (stereo not given),inactive
9,O=P(O)(O)CCCl,inactive
10,C=C(C)C(=O)OCC1CO1 (stereo not given),inactive
11,O=C1C=CC(=O)C=C1,inactive
12,CC(C)NC(C)C,inactive
13,CN(C)C(=O)Nc1ccc(Cl)cc1,inactive
14,CCC(C)c1ccc(O)cc1 (stereo not given),inactive
15,C[C@]12CCC(=O)C(O)=C1CC[C@@H]1[C@@H]2CC[C@]2(C)C(=O)CC[C@@H]12,inactive
16,CCC(CC)Nc1c([N+](=O)[O-])cc(C)c(C)c1[N+](=O)[O-],inactive
17,Oc1c(Cl)c(Cl)c(Cl)c(Cl)c1Cl,inactive
18,c1ccc(N=Nc2ccccc2)cc1,inactive
19,CCCCC(CC)COC(=O)c1ccc(C(=O)OCC(CC)CCCC)c(C(=O)OCC(CC)CCCC)c1 (stereo not given),inactive
20,Nc1ccc(-c2ccccc2)cc1,56 µM (active) and inactive
